Screens deposited in PubChem BioAssay by National Center for Advancing Translational Sciences (NCATS).
SW480 rereplic: induces DNA re-replication in SW480 colon adenocarcinoma cells. 340,000 compounds, 1.8% hits. Potency, µM (top dose mostly 46.1 µM), for inactives: at the top dose re-replication activation, usual class: activators. SW480 DNA re-replication, Hoechst DNA content imaging, 48 h; note: potency is the fitted concentration of half-maximal effect; % of control where 0% means no effect; nearly all actives have a fitted effect of over 55% in size
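Image-based DNA-content assay: after two days of treatment, nuclei were labelled with the DNA dye Hoechst and imaged, and hits were compounds raising the count of nuclei showing high fluorescence intensity.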
KB-3-1 cytotox: KB-3-1 parental cell cytotoxicity. KB-3-1 viability, CellTiter-Glo ATP luminescence, 72 h. Potency, µM (highest dose often 46.1 µM), most hits filed as cytotoxic. 400,000 compounds, 1.4% hits; note: potency is the fitted concentration of half-maximal effect; % is set by controls: 0 for no effect and ±100 for the full control effect; nearly all actives have a fitted effect of over 60% in size
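Multi-concentration cytotoxicity screen in KB-3-1 cells grown in DMEM lacking phenol red with 10% FBS. After 72 h at 37 °C with compound, ATP-dependent luminescence was recorded.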
KB-V1 cytotox: KB-V1 MDR subline cytotoxicity; KB-V1 MDR cells viability, CellTiter-Glo, 72 h; Potency, µM (highest dose often 46.1 µM), usual class: cytotoxic; 400,000 compounds, 3.4% hits; note: potency is the fitted concentration of half-maximal effect; % is set by controls: 0 for no effect and ±100 for the full control effect; nearly all actives have a fitted effect of over 60% in size
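Cytotoxicity via CellTiter-Glo luminescence after 72 h compound exposure at 37 degrees C. Cells: drug-selected KB-V1 line, DMEM phenol-red free plus 10% FBS. Compounds tested at multiple concentrations; normalized data fitted to concentration-effect curves.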
IL1B secr inh: inhibitors of inflammasome signaling (IL-1 beta secretion); THP-1 LPS/ATP IL-1B secretion, AlphaLISA, 16 h; hits give low values; activity change, % at 57.5 µM; 360,000 compounds, 4.7% hits; in the data active = activity change below about -50%; inconclusive = mostly about -30% to -49%; note: % is set by controls: 0 for no effect and ±100 for the full control effect
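Secreted IL-1B measured by AlphaLISA bead assay after 16 h compound exposure of THP-1 cells; compounds (final up to 57.5 uM) added 1 h before LPS (250 ng/mL) and ATP (1.25 mM) stimulation; lower signal means less secretion.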
MCF10A rerep: inducers of DNA re-replication in MCF 10A breast cells. MCF 10A DNA re-replication, Hoechst nuclear intensity, 48 h. Potency, µM (series often up to 46.1 µM), for inactives: top-dose activity, positive = re-replication, usual class: activators. 350,000 compounds, 2.9% hits. AID 624296; note: potency is the fitted concentration of half-maximal effect; % of control where 0% means no effect; nearly all actives have a fitted effect of over 50% in size
An asterisk follows results filed as active; ! = not active in a repeat; [ ] = dose if it differs, or a comment. Hits are enriched below; roughly 9.9% of the tested compounds scored in any of these assays. Unless noted, calls come from the whole dose curve; as a rule, active = well fitted curve in the direction sought with a large enough effect; inconclusive = small, poorly fitted or top-dose-only effect, or another doubt; inactive = no such curve, though single readings can be large; an effect the other way counts as inactive or inconclusive.

How did Cc1cc(NC(=O)CSc2nc(CCC3CCCC3)nc3ccccc23)no1 do in these assays?
SW480 rereplic: 3%; KB-3-1 cytotox: inactive; KB-V1 cytotox: inactive; IL1B secr inh: -5; MCF10A rerep: -184%[0.0737 µM]

How did CCN(CC)S(=O)(=O)c1ccc(NC(=O)c2cccs2)cc1 do in these assays?
SW480 rereplic: -4%; KB-3-1 cytotox: inactive; KB-V1 cytotox: inactive; IL1B secr inh: -52*; MCF10A rerep: 7%

Results for O=c1c(N=Nc2ccc(O)cc2)c(-c2ccccc2)[nH]n1-c1ccc([N+](=O)[O-])cc1 ?
SW480 rereplic: inconclusive; KB-3-1 cytotox: inactive; KB-V1 cytotox: inconclusive; IL1B secr inh: -22; MCF10A rerep: 1%

Results for COc1cccc(NC(=O)CN(C)C(=O)c2cc(-c3ccccc3)nc3ccc(C)cc23)c1 ?
SW480 rereplic: inconclusive; KB-3-1 cytotox: inactive; KB-V1 cytotox: inactive; IL1B secr inh: -5; MCF10A rerep: inconclusive

How did COC(=O)c1cn(CC(=O)N2CCCCCC2)c2ccccc12 do in these assays?
SW480 rereplic: -1%[9.22 µM]; KB-3-1 cytotox: inactive; KB-V1 cytotox: inactive; IL1B secr inh: -2; MCF10A rerep: 1%

What do the screens show for `O=C(Nc1ccccc1C(=O)NC(Cc1ccccc1)C(=O)NC1CCCCC1)c1ccccc1` (stereo not given)?
SW480 rereplic: 16%; KB-3-1 cytotox: inactive; KB-V1 cytotox: inconclusive; IL1B secr inh: 18; MCF10A rerep: inconclusive

What do the screens show for `COc1cccc(/C=N/Nc2ncnc3scc(-c4ccccc4)c23)c1O`?
SW480 rereplic: inconclusive; KB-3-1 cytotox: inconclusive; KB-V1 cytotox: inconclusive; IL1B secr inh: 46; MCF10A rerep: 13µM*

Results for c1ccc2c(N3CCCC3)nc(-c3ccncc3)nc2c1 ?
SW480 rereplic: -5%; KB-3-1 cytotox: inactive; KB-V1 cytotox: inactive; IL1B secr inh: -80*; MCF10A rerep: -9%

What do the screens show for `C/C(=N\Nc1cc(N2CCOCC2)nc(C)n1)c1cccc([N+](=O)[O-])c1`?
SW480 rereplic: -69%; KB-3-1 cytotox: inconclusive; KB-V1 cytotox: inconclusive; IL1B secr inh: -16; MCF10A rerep: -14%

What do the screens show for `CC(C)NC(=O)C1(C)CCN1Cc1ccc(Cl)cc1` (stereo not given)?
KB-3-1 cytotox: inactive; KB-V1 cytotox: inactive; IL1B secr inh: 9

What do the screens show for `Clc1ccccc1-c1nn2c(-c3ccccn3)nnc2s1`?
SW480 rereplic: -8%; KB-3-1 cytotox: inactive; KB-V1 cytotox: inactive; IL1B secr inh: -9; MCF10A rerep: 11%

Results for O=C(NC1CCCCC1)C(c1ccc2ncccc2c1)N(Cc1ccc2c(c1)OCO2)C(=O)c1cccs1 (stereo not given) ?
SW480 rereplic: -6%; KB-3-1 cytotox: inactive; KB-V1 cytotox: inconclusive; IL1B secr inh: -69*; MCF10A rerep: -4%

How did CC[C@H](C)[C@H]1O[C@]2(CC[C@@H]1C)C[C@@H]1C[C@@H](CC=C(C)[C@@H](O[C@H]3C[C@H](OC)[C@@H](O[C@H]4C[C@H](OC)[C@@H](O)[C@H](C)O4)[C@H](C)O3)[C@@H](C)C=CC=C3CO[C@@H]4[C@H](O)C(C)=C[C@@H](C(=O)O1)[C@]34O)O2 do in these assays?
SW480 rereplic: -9%; KB-3-1 cytotox: 7.3µM*; KB-V1 cytotox: 23µM*; IL1B secr inh: -29; MCF10A rerep: inconclusive

What do the screens show for `CC(=O)Nc1ccc(C(=O)N2CCCCC2c2cc(C(=O)Nc3cccc(C#N)c3)no2)cc1` (stereo not given)?
KB-3-1 cytotox: inconclusive; KB-V1 cytotox: inactive; IL1B secr inh: -20

What do the screens show for `CC1(C(=O)Nc2ccc3c(c2)OCO3)CCN1C(=O)Cc1ccc(-c2ccccc2)cc1` (stereo not given)?
KB-3-1 cytotox: 12µM*; KB-V1 cytotox: 3.3µM*; IL1B secr inh: -28

Results for CCCCC(=O)Nc1ccnc(-c2cccnc2)n1 ?
SW480 rereplic: -11%; KB-3-1 cytotox: inactive; KB-V1 cytotox: 16µM*; IL1B secr inh: 9; MCF10A rerep: 4%

How did O=C(NCc1cccs1)C1Cc2c(-c3ccccc3Oc3ccccc3)ccnc2O1 (stereo not given) do in these assays?
KB-3-1 cytotox: inactive; KB-V1 cytotox: inactive; IL1B secr inh: -11

How did Cc1cccc(CC(=O)N2CCCC2)c1 do in these assays?
SW480 rereplic: 17%; KB-3-1 cytotox: inactive; KB-V1 cytotox: inactive; IL1B secr inh: 6; MCF10A rerep: -2%

Results for COc1ccc(CCNC(=O)CSCc2ccc(C)cc2)cc1OC ?
SW480 rereplic: -5%; KB-3-1 cytotox: inactive; KB-V1 cytotox: 21µM*; IL1B secr inh: 6; MCF10A rerep: -6%

Results for Cc1ccc(N2CC(C(=O)N3CCC(C(=O)Nc4ccc(Br)cc4)CC3)CC2=O)cc1 (stereo not given) ?
SW480 rereplic: 6%; KB-3-1 cytotox: inactive; KB-V1 cytotox: inactive; IL1B secr inh: -61*; MCF10A rerep: -3%

What do the screens show for `Cn1cnnc1SCC(=O)Nc1ccc2nc(SCc3ccccc3F)sc2c1`?
SW480 rereplic: 0%; KB-3-1 cytotox: inactive; KB-V1 cytotox: 21µM*; IL1B secr inh: 20; MCF10A rerep: -2%

How did O=C(OCc1ccc([N+](=O)[O-])cc1)c1cc(=O)c2ccccc2o1 do in these assays?
SW480 rereplic: 0%; KB-3-1 cytotox: inactive; KB-V1 cytotox: inactive; IL1B secr inh: 15; MCF10A rerep: -17%

How did C=CCn1c(SCC(N)=O)nnc1-c1cccc(Br)c1 do in these assays?
SW480 rereplic: -4%; KB-3-1 cytotox: inactive; KB-V1 cytotox: inactive; IL1B secr inh: -2; MCF10A rerep: 1%

How did COc1ccc(CCNC(=O)CN(C2CCCCC2)S(C)(=O)=O)cc1OC do in these assays?
SW480 rereplic: 29%; KB-3-1 cytotox: inactive; KB-V1 cytotox: inconclusive; IL1B secr inh: 0; MCF10A rerep: 3%

What do the screens show for `COc1cccc(/C=N/Nc2cc(-n3nc(C)cc3-c3ccccc3)ncn2)c1O`?
SW480 rereplic: inconclusive; KB-3-1 cytotox: inconclusive; KB-V1 cytotox: inconclusive; IL1B secr inh: 58; MCF10A rerep: 3.7µM*

Results for CC1(C(=O)NS(=O)(=O)c2cccc(C#N)c2)CCN1C(=O)c1ccco1 (stereo not given) ?
KB-3-1 cytotox: inactive; KB-V1 cytotox: inactive; IL1B secr inh: 13

What do the screens show for `O=C(Nc1ccccn1)c1ccc(S(=O)(=O)c2ccc(Cl)cc2)cc1`?
SW480 rereplic: 9%; KB-3-1 cytotox: inconclusive; KB-V1 cytotox: 7.3µM*; IL1B secr inh: inconclusive; MCF10A rerep: 0%

Results for O=C(C[C@H]1C[C@H](C(=O)N2CCCCC2)[C@@]2(CCc3ccccc3)c3[nH]c4ccc(Cl)cc4c3CCN2C1=O)NCCCn1ccnc1 ?
SW480 rereplic: 9%; KB-3-1 cytotox: inactive; KB-V1 cytotox: inactive; IL1B secr inh: -58*; MCF10A rerep: inconclusive

How did CCS(=O)(=O)N1CCc2cc(C(=O)Nc3cc(Cl)ccc3C)ccc21 do in these assays?
KB-3-1 cytotox: inactive; KB-V1 cytotox: inactive

Results for CC(=O)Nc1ccc(N=Cc2nc(-c3ccc(C)cc3)oc2O)cc1 ?
SW480 rereplic: -1%; KB-3-1 cytotox: inactive; KB-V1 cytotox: inactive; IL1B secr inh: 24; MCF10A rerep: 1%

What do the screens show for `O=C(c1ccc(Cl)cc1)c1ccc(OCC(=O)N2CCOCC2)cc1`?
SW480 rereplic: -1%; KB-3-1 cytotox: inactive; KB-V1 cytotox: 18µM*; IL1B secr inh: 6; MCF10A rerep: 9%
